From article PMC7862700, “An all-to-all approach to the identification of sequence-specific readers for epigenetic DNA modifications on cytosine” come the findings set out here.

Common to all, as to experiment: DAPPL (digital affinity profiling via proximity ligation, sequencing); 10 mM Tris-HCl pH 7.5, 50 mM NaCl, 1 mM DTT, 4% glycerol, room temperature, 30 min; GST-TFs on glutathione beads, 16-mer random dsDNA library, 0.1% formaldehyde crosslink after washing; high values mean tight binding
In assay [1] the target is T1, FEV (Homo sapiens, UniProt Q99581 1-238).
T1 sequence: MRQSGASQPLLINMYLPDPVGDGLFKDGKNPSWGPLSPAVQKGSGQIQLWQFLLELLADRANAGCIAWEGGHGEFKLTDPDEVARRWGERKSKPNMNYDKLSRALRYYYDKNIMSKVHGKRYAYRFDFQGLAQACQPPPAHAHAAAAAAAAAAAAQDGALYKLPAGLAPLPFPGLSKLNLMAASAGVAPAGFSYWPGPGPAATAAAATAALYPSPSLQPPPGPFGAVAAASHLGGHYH
Conditions: protein: recombinant; tags: N-terminal GST; dsDNA, one strand shown. Summed up: (§1)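 Human transcription factors carrying a GST fusion were produced in yeast, bound to glutathione beads, tagged with DNA barcodes and pooled together with a tag-only sample. Each pool was held with 200 nmole of a random double-stranded 16-mer DNA library in Tris/NaCl/DTT/glycerol buffer for 30 min at room temperature, then washed, crosslinked in 0.1% formaldehyde, proximity-ligated with BsaI/T4 ligase (1 h, 37 °C), PCR-amplified and sequenced on an Illumina NextSeq500. Binding signal is the read frequency of each hexamer for a given factor divided by its frequency in the tag-only sample.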

The target of assay [2] is ETV5 (Homo sapiens, UniProt P41161 1-510). The following applies: protein: recombinant; tags: N-terminal GST; dsDNA, one strand shown. Summed up: as §1
In assay [3] the target is HSF1 (Homo sapiens, UniProt Q00613 1-529). The following applies: protein: recombinant; tags: N-terminal GST; chain copies: 3; dsDNA, one strand shown. Summed up:
as §1

For assay [4], the target named is T2, SPIC (Homo sapiens, UniProt Q8N5J4 1-248).
T2 sequence: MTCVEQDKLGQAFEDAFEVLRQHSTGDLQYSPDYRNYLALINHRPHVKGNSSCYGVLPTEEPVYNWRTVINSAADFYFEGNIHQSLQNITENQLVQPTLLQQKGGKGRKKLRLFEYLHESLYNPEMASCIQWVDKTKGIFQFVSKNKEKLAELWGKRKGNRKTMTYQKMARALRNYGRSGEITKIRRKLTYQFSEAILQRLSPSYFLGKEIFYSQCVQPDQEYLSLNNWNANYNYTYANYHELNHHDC
Conditions: protein: recombinant; tags: N-terminal GST; dsDNA, one strand shown. Summed up:
as §1

For assay [5], the target named is ELF4 (Homo sapiens, UniProt Q99607 1-663). Conditions: protein: recombinant; tags: N-terminal GST; dsDNA, one strand shown. Summed up: as §1
For assay [6], the target named is T3, ELK4 (Homo sapiens, UniProt P28324-2 1-405).
T3 sequence: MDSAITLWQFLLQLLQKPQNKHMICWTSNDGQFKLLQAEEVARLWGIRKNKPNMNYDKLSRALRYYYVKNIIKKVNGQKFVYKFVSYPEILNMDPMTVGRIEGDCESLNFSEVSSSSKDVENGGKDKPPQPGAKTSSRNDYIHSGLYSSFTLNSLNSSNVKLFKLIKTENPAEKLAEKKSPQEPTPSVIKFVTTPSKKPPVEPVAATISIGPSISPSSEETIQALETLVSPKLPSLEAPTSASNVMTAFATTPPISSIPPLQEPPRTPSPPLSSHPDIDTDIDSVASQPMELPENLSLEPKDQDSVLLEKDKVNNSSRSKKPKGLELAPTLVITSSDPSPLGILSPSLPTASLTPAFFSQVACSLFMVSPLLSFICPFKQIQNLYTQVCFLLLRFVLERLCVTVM
Conditions: protein: recombinant; tags: N-terminal GST; dsDNA, one strand shown. Summed up: as §1

Assay [7] concerns the target T4, ETV2 (Homo sapiens, UniProt O00321 1-342).
T4 sequence: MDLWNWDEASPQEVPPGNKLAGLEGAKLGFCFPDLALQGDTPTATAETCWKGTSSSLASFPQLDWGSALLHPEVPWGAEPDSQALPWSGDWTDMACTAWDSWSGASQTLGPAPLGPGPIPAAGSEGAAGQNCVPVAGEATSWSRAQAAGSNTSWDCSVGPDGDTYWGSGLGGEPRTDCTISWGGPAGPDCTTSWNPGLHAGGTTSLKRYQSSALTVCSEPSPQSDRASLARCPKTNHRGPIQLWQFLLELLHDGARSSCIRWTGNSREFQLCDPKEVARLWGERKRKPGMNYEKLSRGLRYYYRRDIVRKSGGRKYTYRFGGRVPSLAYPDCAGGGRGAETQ
The following applies: protein: recombinant; tags: N-terminal GST; dsDNA, one strand shown. Summed up:
as §1

The target in assay [8] is T5, ELF3 (Homo sapiens, UniProt P78545 1-371).
T5 sequence: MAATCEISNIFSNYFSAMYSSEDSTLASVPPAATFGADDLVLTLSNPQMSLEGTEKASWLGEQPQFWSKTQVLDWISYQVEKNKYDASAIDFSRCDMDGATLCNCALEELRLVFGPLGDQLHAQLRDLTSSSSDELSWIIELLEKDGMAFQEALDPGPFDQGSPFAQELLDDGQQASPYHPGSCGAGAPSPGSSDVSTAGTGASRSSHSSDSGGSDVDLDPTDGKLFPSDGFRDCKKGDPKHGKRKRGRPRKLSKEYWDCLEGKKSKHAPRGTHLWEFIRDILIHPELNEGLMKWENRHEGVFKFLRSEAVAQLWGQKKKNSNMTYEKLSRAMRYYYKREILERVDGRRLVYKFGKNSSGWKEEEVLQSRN
Conditions: protein: recombinant; tags: N-terminal GST; dsDNA, one strand shown. Summed up:
as §1

Assay [9] concerns the target CRX (Homo sapiens, UniProt O43186 1-299). Conditions: protein: recombinant; tags: N-terminal GST; dsDNA, one strand shown. Summed up:
as §1

Assay [10] deals with ETV1 (Homo sapiens, UniProt P50549 1-477). The following applies: protein: recombinant; tags: N-terminal GST; dsDNA, one strand shown. Summed up: as §1
Assay [11] deals with T6, ERF (Homo sapiens, UniProt P50548 1-548).
T6 sequence: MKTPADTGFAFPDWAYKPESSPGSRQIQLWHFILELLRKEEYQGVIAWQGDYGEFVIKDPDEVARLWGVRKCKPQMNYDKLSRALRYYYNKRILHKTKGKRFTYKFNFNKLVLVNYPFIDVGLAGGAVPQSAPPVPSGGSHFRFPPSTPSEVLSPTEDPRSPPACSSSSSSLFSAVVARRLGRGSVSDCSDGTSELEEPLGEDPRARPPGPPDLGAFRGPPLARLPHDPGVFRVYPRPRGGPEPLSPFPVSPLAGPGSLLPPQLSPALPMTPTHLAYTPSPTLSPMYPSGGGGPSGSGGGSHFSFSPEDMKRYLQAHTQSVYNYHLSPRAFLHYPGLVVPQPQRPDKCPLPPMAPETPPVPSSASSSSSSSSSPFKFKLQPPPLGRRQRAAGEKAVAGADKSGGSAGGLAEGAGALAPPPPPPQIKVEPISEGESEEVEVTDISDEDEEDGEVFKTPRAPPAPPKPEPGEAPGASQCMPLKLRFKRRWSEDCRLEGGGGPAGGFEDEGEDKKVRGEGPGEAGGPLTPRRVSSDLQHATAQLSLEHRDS
The following applies: protein: recombinant; tags: N-terminal GST; dsDNA, one strand shown. Summed up: as §1

In assay [12] the target is T7, ETV3L (Homo sapiens, UniProt Q6ZN32 1-361).
T7 sequence: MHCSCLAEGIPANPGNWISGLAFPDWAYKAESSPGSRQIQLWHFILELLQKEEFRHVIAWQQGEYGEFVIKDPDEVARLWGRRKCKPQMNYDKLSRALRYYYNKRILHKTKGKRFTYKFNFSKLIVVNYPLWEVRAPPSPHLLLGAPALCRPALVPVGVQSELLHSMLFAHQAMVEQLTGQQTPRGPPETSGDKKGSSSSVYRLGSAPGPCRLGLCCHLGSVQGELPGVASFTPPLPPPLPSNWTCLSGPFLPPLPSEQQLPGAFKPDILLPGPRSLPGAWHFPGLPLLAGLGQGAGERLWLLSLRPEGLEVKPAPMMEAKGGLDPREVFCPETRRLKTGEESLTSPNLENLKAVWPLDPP
Conditions: protein: recombinant; tags: N-terminal GST; dsDNA, one strand shown. Summed up: as §1

The target in assay [13] is T8, ETS2 (Homo sapiens, UniProt P15036 1-469).
T8 sequence: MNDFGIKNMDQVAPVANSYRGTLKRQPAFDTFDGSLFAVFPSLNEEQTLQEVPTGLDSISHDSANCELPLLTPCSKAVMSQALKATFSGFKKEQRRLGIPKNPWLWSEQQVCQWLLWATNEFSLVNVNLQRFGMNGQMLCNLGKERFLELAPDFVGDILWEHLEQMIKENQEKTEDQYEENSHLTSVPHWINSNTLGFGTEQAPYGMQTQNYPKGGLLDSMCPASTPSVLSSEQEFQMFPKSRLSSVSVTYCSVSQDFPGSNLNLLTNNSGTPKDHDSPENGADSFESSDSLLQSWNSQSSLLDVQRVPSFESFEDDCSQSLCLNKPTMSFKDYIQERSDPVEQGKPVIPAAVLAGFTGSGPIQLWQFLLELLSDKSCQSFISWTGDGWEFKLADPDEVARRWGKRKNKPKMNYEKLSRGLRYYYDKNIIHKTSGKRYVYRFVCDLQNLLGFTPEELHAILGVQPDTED
Conditions: protein: recombinant; tags: N-terminal GST; dsDNA, one strand shown. Summed up: as §1

Assay [14] concerns the target T9, SPDEF (Homo sapiens, UniProt O95238 1-335).
T9 sequence: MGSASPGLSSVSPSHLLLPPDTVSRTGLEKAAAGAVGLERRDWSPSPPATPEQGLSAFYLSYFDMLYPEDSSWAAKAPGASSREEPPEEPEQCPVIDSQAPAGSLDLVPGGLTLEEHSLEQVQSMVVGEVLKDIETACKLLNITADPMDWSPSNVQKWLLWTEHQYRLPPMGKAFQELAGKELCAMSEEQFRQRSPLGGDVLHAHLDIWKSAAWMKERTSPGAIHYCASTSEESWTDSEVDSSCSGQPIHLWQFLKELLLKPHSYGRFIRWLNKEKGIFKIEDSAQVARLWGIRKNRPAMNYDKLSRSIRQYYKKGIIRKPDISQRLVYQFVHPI
Conditions: protein: recombinant; tags: N-terminal GST; dsDNA, one strand shown. Summed up: as §1

The target in assay [15] is T10, ETV7 (Homo sapiens, UniProt Q9Y603 1-341).
T10 sequence: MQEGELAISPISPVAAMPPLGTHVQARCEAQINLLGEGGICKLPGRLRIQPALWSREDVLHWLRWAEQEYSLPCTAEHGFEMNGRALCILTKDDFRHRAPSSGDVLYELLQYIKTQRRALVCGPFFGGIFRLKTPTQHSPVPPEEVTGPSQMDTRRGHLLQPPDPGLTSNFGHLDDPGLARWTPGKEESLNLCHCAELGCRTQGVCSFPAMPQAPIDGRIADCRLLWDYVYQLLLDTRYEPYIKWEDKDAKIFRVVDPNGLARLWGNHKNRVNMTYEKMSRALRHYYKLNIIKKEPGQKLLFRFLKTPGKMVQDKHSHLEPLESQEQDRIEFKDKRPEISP
Conditions: protein: recombinant; tags: N-terminal GST; dsDNA, one strand shown. Summed up:
as §1

Assay [16] deals with T11, ELF5 (Homo sapiens, UniProt Q9UKW6-2 1-255).
T11 sequence: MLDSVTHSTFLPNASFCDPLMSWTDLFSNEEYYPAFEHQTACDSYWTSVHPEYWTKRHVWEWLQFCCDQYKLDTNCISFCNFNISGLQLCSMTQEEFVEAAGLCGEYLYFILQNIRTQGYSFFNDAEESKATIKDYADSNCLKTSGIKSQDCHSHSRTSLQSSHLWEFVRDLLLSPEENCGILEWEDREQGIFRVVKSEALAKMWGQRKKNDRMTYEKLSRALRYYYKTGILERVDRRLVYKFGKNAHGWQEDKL
The following applies: protein: recombinant; tags: N-terminal GST; dsDNA, one strand shown. Summed up: as §1

The target of assay [17] is T12, ETV3 (Homo sapiens, UniProt P41162-2 1-143).
T12 sequence: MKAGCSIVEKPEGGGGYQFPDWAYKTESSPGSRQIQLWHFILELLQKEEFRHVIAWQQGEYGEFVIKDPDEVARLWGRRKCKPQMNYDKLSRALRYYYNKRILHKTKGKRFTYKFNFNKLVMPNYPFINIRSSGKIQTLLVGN
Conditions: protein: recombinant; tags: N-terminal GST; dsDNA, one strand shown. Summed up: as §1

For assay [18], the target named is ETV6 (Homo sapiens, UniProt P41212 1-452). Conditions: protein: recombinant; tags: N-terminal GST; dsDNA, one strand shown. Summed up:
as §1

CRX, sequence (O43186 whole entry): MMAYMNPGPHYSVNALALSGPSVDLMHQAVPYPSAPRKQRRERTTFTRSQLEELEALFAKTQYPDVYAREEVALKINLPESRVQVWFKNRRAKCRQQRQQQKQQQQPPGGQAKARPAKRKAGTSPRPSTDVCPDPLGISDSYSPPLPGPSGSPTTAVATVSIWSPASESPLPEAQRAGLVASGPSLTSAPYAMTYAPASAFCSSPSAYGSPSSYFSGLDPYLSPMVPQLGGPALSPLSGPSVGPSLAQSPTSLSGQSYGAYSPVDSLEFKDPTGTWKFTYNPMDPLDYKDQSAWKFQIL
ETV5, sequence (P41161 whole entry): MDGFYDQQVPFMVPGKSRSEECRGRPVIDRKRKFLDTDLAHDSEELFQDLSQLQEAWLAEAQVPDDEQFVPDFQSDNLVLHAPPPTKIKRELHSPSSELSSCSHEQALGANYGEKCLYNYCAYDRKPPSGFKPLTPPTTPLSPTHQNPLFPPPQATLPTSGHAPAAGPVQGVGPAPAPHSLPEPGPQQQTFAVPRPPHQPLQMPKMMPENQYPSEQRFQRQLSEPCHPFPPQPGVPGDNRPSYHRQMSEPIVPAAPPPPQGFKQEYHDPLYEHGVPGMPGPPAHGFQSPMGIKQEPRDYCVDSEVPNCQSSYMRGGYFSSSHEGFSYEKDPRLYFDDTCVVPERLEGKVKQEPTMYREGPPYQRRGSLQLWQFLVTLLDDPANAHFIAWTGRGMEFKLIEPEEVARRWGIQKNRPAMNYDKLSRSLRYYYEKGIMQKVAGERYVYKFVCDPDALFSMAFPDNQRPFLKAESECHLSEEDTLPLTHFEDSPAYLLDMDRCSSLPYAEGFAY
ETV6, sequence (P41212 whole entry): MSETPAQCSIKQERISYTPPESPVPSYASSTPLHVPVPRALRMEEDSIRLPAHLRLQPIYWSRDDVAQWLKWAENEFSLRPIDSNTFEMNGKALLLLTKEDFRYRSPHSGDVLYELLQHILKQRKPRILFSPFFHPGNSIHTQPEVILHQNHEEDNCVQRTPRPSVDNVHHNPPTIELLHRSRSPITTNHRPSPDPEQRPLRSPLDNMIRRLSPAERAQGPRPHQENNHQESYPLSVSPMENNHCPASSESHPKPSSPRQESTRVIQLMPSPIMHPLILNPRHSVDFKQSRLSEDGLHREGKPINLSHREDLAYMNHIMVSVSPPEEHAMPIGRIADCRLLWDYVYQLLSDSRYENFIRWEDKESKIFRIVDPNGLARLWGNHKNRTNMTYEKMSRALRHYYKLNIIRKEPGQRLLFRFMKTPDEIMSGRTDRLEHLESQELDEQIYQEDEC
ETV1, sequence (P50549 whole entry): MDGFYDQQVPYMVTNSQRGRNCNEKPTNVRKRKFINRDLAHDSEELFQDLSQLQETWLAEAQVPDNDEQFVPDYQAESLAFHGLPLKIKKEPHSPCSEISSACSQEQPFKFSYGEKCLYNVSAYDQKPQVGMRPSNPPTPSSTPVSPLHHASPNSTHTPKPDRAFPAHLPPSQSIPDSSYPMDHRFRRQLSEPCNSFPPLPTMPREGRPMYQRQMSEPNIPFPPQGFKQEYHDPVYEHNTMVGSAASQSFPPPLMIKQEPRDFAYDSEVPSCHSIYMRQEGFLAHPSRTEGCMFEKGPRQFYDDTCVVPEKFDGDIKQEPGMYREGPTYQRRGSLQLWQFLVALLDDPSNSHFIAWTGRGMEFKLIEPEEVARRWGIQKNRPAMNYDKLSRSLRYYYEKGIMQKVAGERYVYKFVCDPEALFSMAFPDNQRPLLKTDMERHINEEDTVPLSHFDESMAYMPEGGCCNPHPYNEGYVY
HSF1, sequence (Q00613 whole entry): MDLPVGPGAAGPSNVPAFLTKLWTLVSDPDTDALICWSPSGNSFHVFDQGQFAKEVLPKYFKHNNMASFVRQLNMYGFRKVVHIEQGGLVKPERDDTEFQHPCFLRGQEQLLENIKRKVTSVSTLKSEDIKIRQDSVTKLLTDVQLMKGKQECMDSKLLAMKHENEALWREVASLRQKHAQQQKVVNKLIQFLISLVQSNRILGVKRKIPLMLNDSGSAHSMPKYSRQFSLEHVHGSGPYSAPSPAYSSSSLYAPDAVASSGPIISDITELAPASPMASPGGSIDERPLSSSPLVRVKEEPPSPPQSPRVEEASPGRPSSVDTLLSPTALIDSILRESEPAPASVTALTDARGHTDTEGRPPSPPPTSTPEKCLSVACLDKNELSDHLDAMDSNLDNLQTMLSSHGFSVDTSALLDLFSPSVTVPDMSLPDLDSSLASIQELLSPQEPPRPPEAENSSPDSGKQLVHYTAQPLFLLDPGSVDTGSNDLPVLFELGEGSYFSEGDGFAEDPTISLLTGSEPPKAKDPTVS
ELF4, sequence (Q99607 whole entry): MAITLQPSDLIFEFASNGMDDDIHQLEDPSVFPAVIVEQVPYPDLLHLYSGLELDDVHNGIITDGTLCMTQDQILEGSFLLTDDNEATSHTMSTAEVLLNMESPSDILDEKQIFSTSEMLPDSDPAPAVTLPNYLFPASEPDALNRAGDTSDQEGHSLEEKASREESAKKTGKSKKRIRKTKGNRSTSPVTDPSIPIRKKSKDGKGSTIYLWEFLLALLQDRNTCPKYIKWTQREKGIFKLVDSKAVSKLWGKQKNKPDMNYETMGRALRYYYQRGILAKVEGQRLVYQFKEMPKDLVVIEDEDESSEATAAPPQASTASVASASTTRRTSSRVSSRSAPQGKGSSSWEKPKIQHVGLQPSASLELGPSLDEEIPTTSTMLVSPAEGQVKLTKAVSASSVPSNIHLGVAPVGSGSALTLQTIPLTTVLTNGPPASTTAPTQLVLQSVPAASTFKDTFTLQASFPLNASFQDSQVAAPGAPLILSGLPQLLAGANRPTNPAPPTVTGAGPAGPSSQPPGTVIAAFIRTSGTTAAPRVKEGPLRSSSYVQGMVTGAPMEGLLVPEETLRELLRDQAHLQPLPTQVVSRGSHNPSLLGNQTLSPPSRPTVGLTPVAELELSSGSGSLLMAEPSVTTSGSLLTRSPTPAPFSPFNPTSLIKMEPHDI

In the case of TAACCT, the binding signal was 1.3 fold enrichment (6-mer frequency, TF over GST control) in assay [1]; 1.29 fold enrichment (6-mer frequency, TF over GST control) in [2]; 1.44 fold enrichment (6-mer frequency, TF over GST control) in [3]; 1.17 fold enrichment (6-mer frequency, TF over GST control) in assay [4]; 1.33 fold enrichment (6-mer frequency, TF over GST control) in assay [5]; 1.46 fold enrichment (6-mer frequency, TF over GST control) in assay [6]. Besides, the binding signal in assay [7] is 1.13 fold enrichment (6-mer frequency, TF over GST control); in assay [8] it was 1.29 fold enrichment (6-mer frequency, TF over GST control); in assay [9] it was 1.67 fold enrichment (6-mer frequency, TF over GST control); in assay [10], 1.31 fold enrichment (6-mer frequency, TF over GST control); in assay [11], 1.35 fold enrichment (6-mer frequency, TF over GST control); in assay [12], 1.28 fold enrichment (6-mer frequency, TF over GST control). Also, the binding signal was 1.31 fold enrichment (6-mer frequency, TF over GST control) in [13]; 1.23 fold enrichment (6-mer frequency, TF over GST control) in assay [14]; 1.26 fold enrichment (6-mer frequency, TF over GST control) in assay [15]; 1.29 fold enrichment (6-mer frequency, TF over GST control) in assay [16]; 1.31 fold enrichment (6-mer frequency, TF over GST control) in assay [17]; 1.23 fold enrichment (6-mer frequency, TF over GST control) in assay [18].
